Data from PubChem BioAssay AID1159580 (chemical genetic matrix, 2015).
The campaign covered roughly 5,500 compounds. About 2,000 (36%) were called active. Inconclusive results (about 18%) are left out. Rule as the data show it: active = normalized growth mostly below about 0.91 (no sharp cut-off); inconclusive = no clear call, values can overlap the other calls; inactive = mostly above about 0.92. Some of the results follow.

Assay: chemical genetic growth profiling, strain panel (AID 1159580);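 also: tested at 20 µM; growth read once vehicle control cultures reached saturation at 30 °C; 1 = growth at the plate median or of vehicle wells; lower values mean less growth of the strain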
Settings: growth OD
[1] = S. cerevisiae deletion strains, locus YAL013W, strain DEP1, stronger effect = lower value
[2] = S. cerevisiae deletion strains, locus YGR078C, strain PAC10, stronger effect = lower value
[3] = S. cerevisiae deletion strains, locus YMR263W, strain SAP30, stronger effect = lower value
[4] = S. cerevisiae deletion strains, locus YNL153C, strain GIM3, stronger effect = lower value
[5] = S. cerevisiae deletion strains, locus YAR019C, strain CDC15, stronger effect = lower value
[6] = S. cerevisiae deletion strains, locus YBL105C, strain PKC1, stronger effect = lower value
[7] = S. cerevisiae deletion strains, locus YBR135W, strain CKS1, stronger effect = lower value
[8] = S. cerevisiae deletion strains, locus YBR136W, strain MEC1, stronger effect = lower value
[9] = S. cerevisiae deletion strains, locus YBR160W, strain CDC28, stronger effect = lower value
[10] = S. cerevisiae deletion strains, locus YDL017W, strain CDC7, stronger effect = lower value
[11] = S. cerevisiae deletion strains, locus YDL028C, strain MPS1, stronger effect = lower value
[12] = S. cerevisiae deletion strains, locus YDL101C, strain DUN1, stronger effect = lower value
[13] = S. cerevisiae deletion strains, locus YDL108W, strain KIN28, stronger effect = lower value
[14] = S. cerevisiae deletion strains, locus YDL132W, strain cdc53, stronger effect = lower value
[15] = S. cerevisiae deletion strains, locus YDL214C, strain PRR2, stronger effect = lower value
[16] = S. cerevisiae deletion strains, locus YDR052C, strain DBF4, stronger effect = lower value
[17] = S. cerevisiae deletion strains, locus YDR054C, strain cdc34, stronger effect = lower value
[18] = S. cerevisiae deletion strains, locus YDR226W, strain ADK1, stronger effect = lower value
[19] = S. cerevisiae deletion strains, locus YDR477W, strain SNF1, stronger effect = lower value
[20] = S. cerevisiae deletion strains, locus YER123W, strain YCK3, stronger effect = lower value
[21] = S. cerevisiae deletion strains, locus YER133W, strain GLC7, stronger effect = lower value
[22] = S. cerevisiae deletion strains, locus YFL009W, strain cdc4, stronger effect = lower value
[23] = S. cerevisiae deletion strains, locus YFL029C, strain CAK1, stronger effect = lower value
[24] = S. cerevisiae deletion strains, locus YFR003C, strain YPI1, stronger effect = lower value
[25] = S. cerevisiae deletion strains, locus YFR019W, strain FAB1, stronger effect = lower value
[26] = S. cerevisiae deletion strains, locus YFR028C, strain CDC14, stronger effect = lower value
[27] = S. cerevisiae deletion strains, locus YGR040W, strain KSS1, stronger effect = lower value
[28] = S. cerevisiae deletion strains, locus YGR052W, strain FMP48, stronger effect = lower value
[29] = S. cerevisiae deletion strains, locus YGR092W, strain DBF2, stronger effect = lower value
[30] = S. cerevisiae deletion strains, locus YHR030C, strain SLT2, stronger effect = lower value
[31] = S. cerevisiae deletion strains, locus YHR079C, strain IRE1, stronger effect = lower value
[32] = S. cerevisiae deletion strains, locus YHR082C, strain KSP1, stronger effect = lower value
[33] = S. cerevisiae deletion strains, locus YHR205W, strain SCH9, stronger effect = lower value
[34] = S. cerevisiae deletion strains, locus YIL147C, strain SLN1, stronger effect = lower value
[35] = S. cerevisiae deletion strains, locus YJL095W, strain BCK1, stronger effect = lower value
[36] = S. cerevisiae deletion strains, locus YJL128C, strain PBS2, stronger effect = lower value
[37] = S. cerevisiae deletion strains, locus YJL157C, strain FAR1, stronger effect = lower value
[38] = S. cerevisiae deletion strains, locus YJR016C, strain ILV3, stronger effect = lower value
[39] = S. cerevisiae deletion strains, locus YJR066W, strain TOR1 (second series), stronger effect = lower value
[40] = S. cerevisiae deletion strains, locus YJR066W, strain TOR1, stronger effect = lower value
[41] = S. cerevisiae deletion strains, locus YKL048C, strain ELM1, stronger effect = lower value
[42] = S. cerevisiae deletion strains, locus YKL067W, strain YNK1, stronger effect = lower value
[43] = S. cerevisiae deletion strains, locus YKL101W, strain HSL1, stronger effect = lower value
[44] = S. cerevisiae deletion strains, locus YKL193C, strain SDS22, stronger effect = lower value
[45] = S. cerevisiae deletion strains, locus YKL203C, strain TOR2, stronger effect = lower value
[46] = S. cerevisiae deletion strains, locus YLR113W, strain HOG1, stronger effect = lower value
[47] = S. cerevisiae deletion strains, locus YLR133W, strain CKI1, stronger effect = lower value
[48] = S. cerevisiae deletion strains, locus YLR403W, strain SFP1, stronger effect = lower value
[49] = S. cerevisiae deletion strains, locus YML070W, strain DAK1, stronger effect = lower value
[50] = S. cerevisiae deletion strains, locus YMR001C, strain CDC5, stronger effect = lower value
[51] = S. cerevisiae deletion strains, locus YMR205C, strain PFK2 (second series), stronger effect = lower value
[52] = S. cerevisiae deletion strains, locus YMR277W, strain FCP1, stronger effect = lower value
[53] = S. cerevisiae deletion strains, locus YNL006W, strain LST8, stronger effect = lower value
[54] = S. cerevisiae deletion strains, locus YNL020C, strain ARK1, stronger effect = lower value
[55] = S. cerevisiae deletion strains, locus YNL161W, strain CBK1, stronger effect = lower value
[56] = S. cerevisiae deletion strains, locus YNL183C, strain NPR1, stronger effect = lower value
[57] = S. cerevisiae deletion strains, locus YNL207W, strain RIO2, stronger effect = lower value
[58] = S. cerevisiae deletion strains, locus YNL222W, strain SSU72, stronger effect = lower value
[59] = S. cerevisiae deletion strains, locus YNL307C, strain MCK1 (second series), stronger effect = lower value
[60] = S. cerevisiae deletion strains, locus YOL078W, strain AVO1, stronger effect = lower value
[61] = S. cerevisiae deletion strains, locus YOL136C, strain PFK27, stronger effect = lower value
[62] = S. cerevisiae deletion strains, locus YOR061W, strain CKA2, stronger effect = lower value
[63] = S. cerevisiae deletion strains, locus YOR119C, strain RIO1, stronger effect = lower value
[64] = S. cerevisiae deletion strains, locus YOR231W, strain MKK1, stronger effect = lower value
[65] = S. cerevisiae deletion strains, locus YOR329C, strain SCD5, stronger effect = lower value
[66] = S. cerevisiae deletion strains, locus YPL031C, strain PHO85, stronger effect = lower value
[67] = S. cerevisiae deletion strains, locus YPL153C, strain RAD53, stronger effect = lower value
[68] = S. cerevisiae deletion strains, locus YPL204W, strain HRR25, stronger effect = lower value
[69] = S. cerevisiae deletion strains, locus YPL209C, strain IPL1, stronger effect = lower value
[70] = S. cerevisiae deletion strains, locus YPL256C, strain CLN2, stronger effect = lower value
[71] = S. cerevisiae deletion strains, locus YPR025C, strain CCL1, stronger effect = lower value
[72] = S. cerevisiae deletion strains, locus YPR106W, strain ISR1, stronger effect = lower value
[73] = S. cerevisiae deletion strains, locus YPR111W, strain DBF20, stronger effect = lower value
[74] = S. cerevisiae deletion strains, strain NNK1, stronger effect = lower value
[75] = S. cerevisiae deletion strains, strain TSCII, stronger effect = lower value

Measured: normalized growth

OCC1NCC(O)C(O)C1O (centres undefined)
inactive: [1] 1.02 | S. cerevisiae deletion strains, locus YAL040C, strain CLN3, stronger effect = lower value 1.02 | S. cerevisiae deletion strains, locus YCL061C, strain MRC1 (second series), stronger effect = lower value 1.01 | S. cerevisiae deletion strains, locus YDR363W, strain ESC2, stronger effect = lower value 1.04 | S. cerevisiae deletion strains, locus YER002W, strain NOP16, stronger effect = lower value 1.01 | [2] 1 | [3] 1.01 | S. cerevisiae deletion strains, locus YMR307W, strain GAS1, stronger effect = lower value 1.01 | S. cerevisiae deletion strains, locus YNL128W, strain TEP1, stronger effect = lower value 1.02 | [4] 1.02 | S. cerevisiae deletion strains, locus YNL175C, strain NOP13, stronger effect = lower value 1.02 | S. cerevisiae deletion strains, locus YNL197C, strain WHI3, stronger effect = lower value 1.01 | S. cerevisiae deletion strains, locus YNL224C, strain SQS1, stronger effect = lower value 0.998 | S. cerevisiae deletion strains, locus YOR083W, strain WHI5 (second series), stronger effect = lower value 1

O=C1CSC(c2cccnc2)N1c1ccc(Cl)cc1Cl (centres undefined)
inactive: [5] 0.986 | [6] 0.996 | [7] 0.994 | [8] 0.99 | [9] 0.994 | [10] 0.992 | [11] 0.992 | [12] 1 | [13] 0.985 | [14] 0.993 | [15] 0.931 | [16] 0.997 | [17] 0.987 | [18] 0.989 | [19] 0.919 | [20] 0.823 | [21] 0.897 | [22] 1 | [23] 0.98 | [24] 0.99 | [25] 0.796 | [26] 0.993 | [27] 0.93 | [28] 0.902 | [29] 0.972 | [30] 0.958 | [31] 0.964 | [32] 0.932 | [33] 0.98 | [34] 0.998 | [35] 0.906 | [36] 0.993 | [37] 0.948 | [38] 0.993 | [39] 0.893 | [40] 0.837 | [41] 1.01 | [42] 0.944 | [43] 0.993 | [44] 0.989 | [45] 0.945 | [46] 0.913 | [47] 0.962 | [48] 0.937 | [49] 0.939 | [50] 0.991 | [51] 0.968 | [52] 0.992 | [53] 0.986 | [54] 0.974 | [55] 0.985 | [56] 0.912 | [57] 0.998 | [58] 0.99 | [59] 0.952 | [60] 0.994 | [61] 0.919 | [62] 0.939 | [63] 0.919 | [64] 0.937 | [65] 0.99 | [66] 0.928 | [67] 0.933 | [68] 0.92 | [69] 0.989 | [70] 0.88 | [71] 0.984 | [72] 1.01 | [73] 1 | [74] 0.998 | [75] 0.989

O=c1c(Cl)c(-n2cccn2)cnn1-c1ccc(Cl)cc1Cl
active: [30] 0.71 | [46] 0.691 | [70] 0.831
inactive: [5] 0.93 | [6] 0.948 | [7] 0.943 | [8] 0.949 | [9] 0.96 | [10] 0.95 | [11] 0.954 | [12] 0.985 | [13] 0.962 | [14] 0.95 | [15] 0.906 | [16] 0.93 | [17] 0.913 | [18] 0.974 | [19] 0.893 | [20] 0.722 | [21] 0.909 | [22] 0.955 | [23] 0.916 | [24] 0.953 | [25] 0.956 | [26] 0.965 | [27] 0.883 | [28] 0.902 | [29] 0.539 | [31] 0.768 | [32] 0.988 | [33] 1.02 | [34] 0.955 | [35] 0.823 | [36] 0.94 | [37] 0.864 | [38] 0.932 | [39] 0.726 | [40] 0.901 | [41] 0.979 | [42] 0.903 | [43] 0.951 | [44] 0.936 | [45] 0.909 | [47] 0.943 | [48] 0.92 | [49] 0.917 | [50] 0.917 | [51] 0.926 | [52] 0.941 | [53] 0.934 | [54] 0.914 | [55] 0.931 | [56] 0.857 | [57] 0.968 | [58] 0.949 | [59] 0.901 | [60] 0.928 | [61] 0.951 | [62] 0.93 | [63] 0.947 | [64] 0.842 | [65] 0.943 | [66] 0.862 | [67] 0.84 | [68] 0.903 | [69] 0.954 | [71] 0.947 | [72] 0.986 | [73] 0.981 | [74] 0.97 | [75] 0.908

Cc1c(-c2ccnc(N)n2)nnn1-c1ccc(Cl)cc1Cl
inactive: [1] 1 | S. cerevisiae deletion strains, locus YBR229C, strain ROT2, stronger effect = lower value 0.974 | [12] 0.981 | S. cerevisiae deletion strains, locus YDR150W, strain NUM1, stronger effect = lower value 1.03 | S. cerevisiae deletion strains, locus YEL061C, strain CIN8, stronger effect = lower value 0.959 | [2] 0.985 | [30] 0.732 | S. cerevisiae deletion strains, locus YHR087W, strain rtc3, stronger effect = lower value 0.959 | S. cerevisiae deletion strains, locus YJL187C, strain SWE1, stronger effect = lower value 1.01 | S. cerevisiae deletion strains, locus YJR043C, strain POL32, stronger effect = lower value 1.01 | S. cerevisiae deletion strains, locus YJR075W, strain HOC1, stronger effect = lower value 0.967 | S. cerevisiae deletion strains, locus YKL190W, strain CNB1, stronger effect = lower value 1.01 | S. cerevisiae deletion strains, locus YLR039C, strain RIC1, stronger effect = lower value 0.936 | S. cerevisiae deletion strains, locus YLR058C, strain SHM2 (second series), stronger effect = lower value 0.989 | S. cerevisiae deletion strains, locus YLR085C, strain ARP6, stronger effect = lower value 0.885 | S. cerevisiae deletion strains, locus YLR262C, strain YPT6, stronger effect = lower value 0.932 | S. cerevisiae deletion strains, locus YML094W, strain GIM5, stronger effect = lower value 0.988 | S. cerevisiae deletion strains, locus YMR219W, strain ESC1, stronger effect = lower value 1 | [3] 0.98 | [4] 0.991 | S. cerevisiae deletion strains, locus YNL298W, strain CLA4 (second series), stronger effect = lower value 0.973 | S. cerevisiae deletion strains, locus YNL322C, strain KRE1, stronger effect = lower value 1.01 | S. cerevisiae deletion strains, locus YNR030W, strain Alg12, stronger effect = lower value 0.975 | S. cerevisiae deletion strains, locus YOL006C, strain TOP1, stronger effect = lower value 0.921 | S. cerevisiae deletion strains, locus YPL055C, strain LGE1, stronger effect = lower value 1.08 | S. cerevisiae deletion strains, locus YPL241C, strain CIN2, stronger effect = lower value 0.957 | S. cerevisiae deletion strains, locus YPR135W, strain CTF4, stronger effect = lower value 0.687 | S. cerevisiae strains, strain wild type, stronger effect = lower value 0.992
